Shown are actives, neighbours in structure and some others; about 2.4% of the full set was active somewhere.
D2 antag: antagonists of human D2 dopamine receptor; P14416; HEK293 TREx D2 cells, calcium flux, dopamine EC80; inhibition, % at 10 µM; hit rate 2% among 340,000; in the data active = inhibition above about 30%; inactive = below that, where a call was filed; note: 0% is about no effect
Target sequence (P14416 whole entry, looked up): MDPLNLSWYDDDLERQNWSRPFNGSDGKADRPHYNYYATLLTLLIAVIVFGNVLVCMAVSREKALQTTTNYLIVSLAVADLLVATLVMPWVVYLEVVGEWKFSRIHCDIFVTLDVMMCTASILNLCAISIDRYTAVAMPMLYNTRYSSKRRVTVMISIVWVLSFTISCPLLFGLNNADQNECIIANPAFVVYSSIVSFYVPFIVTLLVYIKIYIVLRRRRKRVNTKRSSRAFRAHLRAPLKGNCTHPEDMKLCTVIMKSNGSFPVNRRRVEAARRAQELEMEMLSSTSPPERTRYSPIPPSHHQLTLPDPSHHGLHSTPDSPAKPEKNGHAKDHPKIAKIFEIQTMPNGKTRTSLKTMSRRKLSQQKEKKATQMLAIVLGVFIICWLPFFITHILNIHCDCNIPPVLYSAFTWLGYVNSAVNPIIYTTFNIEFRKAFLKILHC
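Compounds are added to dye-loaded, induced HEK293 T-REx cells coupled to calcium release via D2; after a 3 min kinetic read an EC80 dopamine stimulus is given and fluorescence is recorded for 3 more min.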
D2 ag-1: activates the human D2 dopamine receptor. HEK293 T-REx D2 cells, calcium flux agonist mode. activation, % at 2 µM. hit rate 0.53% among 340,000. AID 485358;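 active = activation over 3 SD above normal in the single-dose calcium agonist read, cut at about 30% in these data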; note: 0% is about no effect
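HEK293 Trex D2 cells, tetracycline-induced, o/n 30 C 5% CO2; no-wash Ca dye, RT 30–90 min; 10-cycle baseline, 23 nl cpd added, kinetic Ca read 180 s; agonist hits = positive Ca response.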
D2 PAM-1: potentiates the human D2 dopamine receptor allosterically; P14416; DiscoveRx D2 beta-arrestin cells, luminescence, 90 min; 100% = 57 uM dopamine signal; potentiation, % (concentration not given with the values); hit rate 0.23% among 360,000; in the data active = potentiation above about 50%; inconclusive = mostly about 30% to 49%
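D2 cells co-treated with compound plus 50 nM dopamine (EC20) for 90 min at 37 deg C to detect potentiation. Beta-arrestin recruitment was read as enzyme-fragment luminescence after 1 h at ambient temperature. Full response was set by 57 uM dopamine.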
D2 ag-2: human D2 receptor agonism in beta-arrestin assay; P14416; DiscoveRx PathHunter D2 beta-arrestin, luminescence, 90 min; 100% = 57 uM dopamine signal; activation, % (concentration not given with the values); hit rate 0.084% among 360,000; AID 624465; in the data active = activation above about 40%; inconclusive = between about 15% and that limit
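DiscoveRx PathHunter D2 beta-arrestin cells (2,100/well) attached overnight, then compound-stimulated 90 min at 37 C in HBSS/10 mM HEPES/0.1% Tween-20 buffer; beta-galactosidase complementation read by luminescence after 1 h at ambient temperature. Dopamine 57 uM final (EC100) as control.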
D2 PAM-2: positive allosteric modulators of human D2 dopamine receptor | P14416 | HEK293 T-REx D2, calcium flux, EC20 dopamine potentiation | potentiation, % at 10 µM | hit rate 0.34% among 340,000 | AID 485347;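 active = potentiation over 3 SD above the plate norm, cut at about 30% in these data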; note: 0% is about no effect
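Tetracycline-induced HEK293 T-REx cells force-coupled to calcium signalling expressed D2; compounds were pin-added after a 10 s baseline, read kinetically 180 s, then an EC20 dopamine challenge followed with a further 180 s calcium read.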
* hit, by the source's call; ? = inconclusive; · = not tested or not shown.

SMILES	D2 antag	D2 ag-1	D2 PAM-1	D2 ag-2	D2 PAM-2
O=S(=O)(Nc1c(O)ccc2ccccc12)c1ccccc1	·	·	14	42*	·
COc1ccccc1C(=O)NC1CC2CCCC(C1)N2Cc1ccccc1 (stereo not given)	·	·	-39	3	·
COc1ccc(/C=C/C(=O)O/N=C(\N)c2cccnc2)cc1OC	-6	-2	16	6	-3
Cc1ccccc1OCCN1CCCC1	-16	3	-4	-5	-21
O=C(Nc1cccc(C(=O)OCc2cc(=O)n3c4c(sc3n2)CCCC4)c1)c1cccc(F)c1	·	·	·	·	5
CCN(CC)CCNC(=O)c1ccc(NC(C)=O)cc1	-4	1	2	-2	-4
CCc1ccc(NC(=S)NC2CC3CCCC(C2)N3Cc2cccs2)cc1 (stereo not given)	64*	1	-29	0	-25
COc1ccc(CCNC(=O)c2ccc3nc(N4CCOCC4)sc3c2)cc1OC	12	0	5	-4	4
Cc1cc(=O)[nH]c(SCC(=O)Nc2ccc3c(c2)CCC3)c1C#N	36*	0	1	5	6
O=C(CN1CCCC1)N1c2ccccc2Sc2ccc(Cl)cc21	10	0	-6	4	-6
Cn1c(CN2CCCC2)nc2cc(NC(=O)COc3ccc(Cl)cc3)ccc21	41*	0	-28	0	-22
COc1ccc(/C=C/C(=O)c2ccc(C(=O)/C=C/c3ccc(OC)c(OC)c3)cc2)cc1OC	34*	3	-2	6	1
Cc1ccccc1NC(=O)c1ccno1	32*	0	-1	0	14
CCN(CC)CCN(C(=O)c1ccc2c(c1)CCCC2)c1nc2ccc(C)cc2s1	46*	-1	-25	4	-22
O=C1c2cccc3cccc(c23)C(=O)N1c1ccc(O)cc1	4	0	-1	3	-2
Cc1ccc(S(=O)(=O)N2CCN(CC(=O)N3CCOCC3)CC2)cc1	-6	0	-3	-8	10
O=C(Nc1nc(-c2ccccc2)cs1)c1ccco1	28	-1	-7	1	-8
Fc1ccc(-n2cc(-c3ccccc3)c3c(N4CCOCC4)ncnc32)cc1	-2	1	20	?	13
COc1ccc(NC(=O)c2cccs2)cn1	9	0	-4	-5	-7
O=C(NCc1ccco1)c1cc([N+](=O)[O-])cc([N+](=O)[O-])c1	6	0	83*	14	3
COC(=O)CS(=O)(=O)c1ccsc1C(=O)Nc1ccc(F)cc1	38*	0	-8	3	7
COc1ccc(/C=C/C(=O)NCC(=O)N/N=C/c2cc(Br)ccc2OCc2ccccc2)cc1	-13	0	-11	1	-11
Cc1ccc([N+](=O)[O-])c(OCCCN2CCC(Cc3ccccc3)CC2)c1	·	·	-8	2	·
CCN(C(=O)Cn1nc(Cc2ccncc2)c2ccccc2c1=O)c1cccc(Cl)c1	·	0	·	·	-5
Cn1cc(C(=O)NC2CCCCCCC2)c(=O)c2cc(S(=O)(=O)N3CCCC3)ccc21	-10	2	-6	-2	32*
SMILES	D2 antag	D2 ag-1	D2 PAM-1	D2 ag-2	D2 PAM-2
Cc1cccc(C(=O)NCCc2nc3ccccc3n2CCC(C)C)c1	·	0	·	·	-1
COc1ccccc1Nc1nn2c(=O)c3ccc(C(=O)NCc4cccnc4)cc3nc2s1	-18	0	·	·	30*
Cc1cc(C)n(CCNC(=O)c2ccco2)n1	-11	0	1	-1	31*
CN1C(C(=O)c2ccccc2)=C(OC(=O)c2ccc(Br)cc2)c2ccccc2S1(=O)=O	·	0	·	·	3
OCC1(CCc2ccccc2)CCCN(C/C=C/c2ccccc2)C1 (stereo not given)	45*	-1	-21	5	-22
CSCCC(N=C1NS(=O)(=O)c2ccccc21)C(=O)NCCc1ccccc1 (stereo not given)	42*	1	-27	-1	-22
O=C(NC1CCCC1)c1cc(-c2ccccc2Cl)on1	50*	-1	-16	3	-13
O=C(CCN1CCN(CCO)CC1)Nc1ccc(OCc2ccccc2)cc1	14	-1	1	-1	15
COc1c2c(cc3oc(=O)ccc13)OC(C)(C)C=C2	33*	-3	-2	4	4
COc1ccccc1N1CCN(S(=O)(=O)CCNC(=O)COc2ccccc2)CC1	·	·	-17	0	·
COc1ccc(OC)c(S(=O)(=O)N2CCC(c3ccncc3)CC2)c1	·	0	·	·	·
O=C1C2CCCCN2C(=O)N1CCCCN1CCN(c2cccc(C(F)(F)F)c2)CC1 (stereo not given)	·	·	-3	-1	·
O=C(CCCCCn1c(=O)[nH]c2ccsc2c1=O)N1CCN(C2CCCCC2)CC1	53*	10	-1	-2	-5
COc1ccc(OC)c(C2=NOC(C(=O)NCc3cccnc3)C2)c1 (stereo not given)	-17	0	-2	-1	3
Cc1ccc(N2CCN(CC(O)COC3CCCCC3)CC2)cc1 (stereo not given)	63*	0	-16	-3	-26
OCCNCCOc1ccccc1-c1ccccc1	66*	3	-24	2	-10
O=C(O)CCc1ccc(-c2ccc(Cl)cc2)n1CC(=O)O	9	0	-4	-3	9
Cc1oc(-c2ccccc2F)nc1CSCC(=O)NCCc1ccccc1	·	·	·	·	10
C=CCN1C(=O)/C(=C/c2ccc(O)c(OC)c2)S/C1=N/c1nccs1	-10	45*	4	10	3
Cc1ccc(NC(=S)N(CCN(C)C)C(C)c2cccnc2)c(C)c1 (stereo not given)	-5	-1	-6	-2	32*
c1ccc(-c2ncc(CN3CCN(c4ccccn4)CC3)[nH]2)cc1	89*	10	-13	-1	-25
Cc1ccc(/C=N/NC(=O)c2ccc(N(C)S(=O)(=O)c3ccccc3)cc2)cc1	48*	0	-7	1	-5
CN(c1ccccc1)S(=O)(=O)c1ccc(C(=O)NCc2ccccc2CN2CCCC2)cc1	0	0	-37	-2	-20
COc1ccc(CCNC(=O)c2ccc3c(c2)N(Cc2c(F)cccc2Cl)C(=O)CS3)cc1OC	·	0	·	·	-6
CCOc1ccc(/C=N/Nc2nc(=O)[nH]nc2C)cc1OC	-16	0	-3	-2	44*
